MEKK2 WT-MEK5: raises or lowers MEK5 binding to wildtype human MEKK2 PB1 domain; bead flow cytometry, Alexa488-MEK5 binding to MEKK2 WT; actives lie on both sides; binding response (% of control), % at 10 µM; 290,000 tested, 1.1% active; in the data active = binding response below about 67% or above about 130%
UBC13 polyUb: blocks human UBC13 polyubiquitin chain formation; P61088; TR-FRET; inhibition, % at 20 µM; 330,000 tested, 0.47% active; AID 485273; in the data active = inhibition above about 45%, passing the limit was not always enough
MEKK3 PB1 HTS: modulators (inhibitors or enhancers) of MEK5 binding to human MEKK3 PB1 domain | Q99759 | 290,000 tested, 1.4% active | bead-based flow cytometry, Alexa488-MEK5 binding to MEKK3; actives lie on both sides; 0 = blocked by unlabeled MEK5, 100 = vehicle | binding response (% of control), % at 10 µM;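 active = binding response more than 3 SD above or below the average of its plate-row segment, actives on both sides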;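 note: Alexa488 bead fluorescence after subtracting the streptavidin-only scavenger bead signal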
Target sequence (Q99759 whole entry, looked up, the tested form may be a part): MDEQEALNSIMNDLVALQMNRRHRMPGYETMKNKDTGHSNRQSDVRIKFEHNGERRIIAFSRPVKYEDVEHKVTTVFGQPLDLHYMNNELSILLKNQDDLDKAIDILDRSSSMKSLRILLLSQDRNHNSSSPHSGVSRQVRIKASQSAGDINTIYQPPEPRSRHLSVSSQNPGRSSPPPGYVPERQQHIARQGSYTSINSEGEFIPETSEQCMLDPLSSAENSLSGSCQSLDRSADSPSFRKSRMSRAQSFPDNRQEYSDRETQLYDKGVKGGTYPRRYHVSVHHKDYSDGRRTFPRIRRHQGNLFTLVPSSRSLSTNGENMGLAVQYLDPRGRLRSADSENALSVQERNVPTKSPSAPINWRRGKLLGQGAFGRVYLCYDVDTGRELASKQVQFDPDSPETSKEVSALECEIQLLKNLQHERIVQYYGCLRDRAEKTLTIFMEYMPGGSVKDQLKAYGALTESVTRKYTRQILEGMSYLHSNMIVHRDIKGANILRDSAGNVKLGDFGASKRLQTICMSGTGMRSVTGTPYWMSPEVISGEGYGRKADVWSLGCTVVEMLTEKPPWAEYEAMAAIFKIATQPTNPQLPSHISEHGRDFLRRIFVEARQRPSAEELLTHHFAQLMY
MEKK2mut PB1 HTS: signal of MEK5 binding to mutant human MEKK2 PB1 domain; AID 1530; percent response, % at 10 µM; bead flow cytometry, Alexa488-MEK5 binding to MEKK2 mutant; 290,000 tested, 0.35% active; in the data active = percent response above about 24%, passing the limit was not always enough
MEKK2wt confirm: raises or lowers MEK5 binding to wildtype human MEKK2, retest; binding response (% of control), % at 10 µM; bead flow cytometry, Alexa488-MEK5 binding to MEKK2 WT; actives lie on both sides; 5,900 tested, 2.4% active; shares compounds with MEKK3 PB1 HTS; in the data active = binding response below about 16% or above about 210%; inactive = in between
MEKK2mut confirm: signal of MEK5 binding to mutant human MEKK2, retest; bead flow cytometry, Alexa488-MEK5 binding to MEKK2 mutant; shares compounds with MEKK3 PB1 HTS; percent response, % at 10 µM; 5,900 tested, 2% active; in the data active = percent response mostly above about 71%, no sharp cut-off; inactive = mostly below about 38%;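 note: higher means compound restores mutant binding toward wildtype level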
MEKK3-MEK5 inh: MEKK3-MEK5 PB1 inhibition, single concentration confirmation | shares compounds with MEKK3 PB1 HTS | bead flow cytometry, Alexa488-MEK5 binding to MEKK3; stronger effect = lower value | binding response (% of control), % at 10 µM | 5,900 tested, 1.8% active;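 active = binding response below 72% of control, or above a set upper limit, though filed actives all read lower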;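 note: 100% = DMSO only wells and 0% = binding blocked by excess unlabeled MEK5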
Active calls of the source: *; . = no result given; [ ] = remark or other dose. Hits are enriched below; roughly 2.3% of the tested compounds scored in any of these assays.

SMILES	MEKK2 WT-MEK5	UBC13 polyUb	MEKK3 PB1 HTS	MEKK2mut PB1 HTS	MEKK2wt confirm	MEKK2mut confirm	MEKK3-MEK5 inh
Cc1cc(F)ccc1S(=O)(=O)Nc1ccccc1C(=O)Nc1ncn[nH]1	97.0	-2.2	100.0	-2.0	.	.	.
O=C(Nc1nnc(-c2ccncc2)o1)c1ccccc1F	112.0	4.9	129.0*	19.0	99.0	-5.0	104.0
CCOc1ccc(C(=O)NNC2CC(=O)N(CCc3ccccc3)C2=O)cc1OC (centres undefined)	0.0*[inhibitor]	-11.5	0.0*[inhibitor]	-5.0	102.0	0.0	104.0
O=C(Nc1ccc(N2CCCC2)cc1)c1ccc(Br)cc1	151.0*	1.9	105.0	10.0	124.0	13.0	94.0
Cc1ccc(F)cc1NC(=O)c1cnccn1	107.0	-10.9	118.0	0.0	.	.	.
Cc1ccc2[nH]c3c(N4CCc5ccccc5C4)ncnc3c2c1	139.0	5.1	95.0	15.0	.	.	.
CC(C)N(C(=O)CSc1nnc(Cc2ccc3c(c2)OCO3)n1C)C(C)C	96.0	3.8	102.0	-11.0	.	.	.
COc1cccc(C(=O)NCC(=O)NCc2cc(=O)n(C)c(=O)n2C)c1OC	102.0	1.7	99.0	-1.0	.	.	.
CCCCN(C)C(=O)C1CCN(Cc2cccnc2)CC1	118.0	-1.7	112.0	27.0*	96.0	-5.0	102.0
CC(C)(C)CC(C)(C)c1ccc(OCC(=O)N/N=C/c2ccc(S(=O)(=O)O)o2)cc1	94.0	-12.4	102.0	-3.0	.	.	.
CCN(CC)CCNC(=O)c1ccc(NC(=O)c2cccc(S(=O)(=O)N3CCc4ccccc43)c2)cc1	.	15.0	.	.	.	.	.
O=C(CSc1nnc(-c2cccnc2)s1)Nc1ccccc1	101.0	3.9	103.0	0.0	.	.	.
O=C(CCCOc1ccccc1)Nc1ccc(S(=O)(=O)N2CCOCC2)cc1	102.0	-4.5	101.0	6.0	.	.	.
COc1ccc2cc3cc(C(=O)NC(C)C)oc3nc2c1	117.0	-8.5	124.0*	5.0	101.0	0.0	103.0
O=C(CN(C(=O)c1ccc(Cl)cc1Cl)N1C(=O)C2C3C=CC(C3)C2C1=O)c1ccc(F)cc1 (centres undefined)	102.0	7.1	101.0	5.0	.	.	.
Cc1cnnn1-c1ccc(C(=O)CCl)cc1	148.0*	29.4	102.0	14.0	152.0	24.0	104.0
Cc1cccc2c(CC(=O)Nc3ccccc3)noc12	112.0	2.5	114.0	8.0	.	.	.
COc1ccc(C(C)=O)cc1COC(=O)c1ccc2ccccc2n1	107.0	7.7	129.0*	-1.0	102.0	3.0	102.0
CCOC(=O)Cn1c(=O)oc2ccc(C)cc21	99.0	-16.2	95.0	-1.0	.	.	.
Cc1ccc(Cl)cc1NC(=O)Cn1c(C)csc1=O	.	-3.7	.	.	.	.	.
O=C(Nc1nnc(-c2ccccc2Cl)s1)C1CCN(S(=O)(=O)c2ccc(Cl)cc2)CC1	100.0	-0.5	140.0*	0.0	101.0	0.0	101.0
Brc1ccccc1/C=N/Nc1ccc2ccccc2n1	126.0	-3.0	101.0	15.0	.	.	.
Cc1ccc(Sc2cc(NCCCO)c([N+](=O)[O-])c3nonc23)cc1	112.0	-29.3	108.0	3.0	.	.	.
CCOC(=O)c1c(/N=C/c2cc(C)ccc2O)sc2c1CCN(C)C2	124.0	-3.7	102.0	33.0	.	.	.
CCCCCCCCCCCCN1C/C(=C\C(=O)OCC)c2cc(C(F)(F)F)ccc2S1(=O)=O	67.0*	-28.0	109.0	51.0*	98.0	-2.0	96.0
SMILES	MEKK2 WT-MEK5	UBC13 polyUb	MEKK3 PB1 HTS	MEKK2mut PB1 HTS	MEKK2wt confirm	MEKK2mut confirm	MEKK3-MEK5 inh
CC(NCCC(c1ccccc1)c1ccccc1)c1ccccc1 (centres undefined)	145.0*	37.9	99.0	12.0	130.0	13.0	104.0
CC(C)(C)c1ccc(/C=C/C(=O)c2ccc(NC3=NCCCS3)cc2)cc1	139.0*	15.6	109.0	32.0	149.0	21.0	105.0
N#Cc1ccc(Cl)cc1NC(=O)COC(=O)[C@H](CCC(N)=O)NC(=O)c1ccc(F)cc1	100.0	-13.7	99.0	-1.0	.	.	.
CC(=O)Nc1ccc(OCC(O)Cn2c3ccccc3c3ccccc32)cc1 (centres undefined)	120.0	5.8	176.0*	2.0	-6.0*[inhibitor]	-3.0	84.0
Cc1ccc(C(=O)NNc2cc(=O)n(C)c(=O)n2C)cc1C	105.0	-13.3	142.0*	0.0	102.0	-8.0	102.0
Cn1ncc2c(NNC(=O)c3ccccc3Cl)ncnc21	100.0	8.3	129.0*	-1.0	100.0	2.0	104.0
CN(Cc1ccccc1)C(=O)c1cccc(NC(=O)C2CCCN(C(=O)OC(C)(C)C)C2)c1 (centres undefined)	.	21.5	.	.	.	.	.
CCNC(=S)NC1CC2CCCC(C1)N2Cc1ccc(C)cc1 (centres undefined)	116.0	5.9	108.0	15.0	.	.	.
Cc1ccc2sc(N(CCN(C)C)C(=O)c3ccc4ccccc4c3)nc2c1C	161.0*	12.0	106.0	18.0	.	.	.
CC(C)Cn1c(NCCO)nc2ccccc21	70.0	4.4	61.0*[inhibitor]	-14.0	100.0	9.0	101.0
CCc1nc2nc(C)cc(Nc3cccc(C(F)(F)F)c3)n2n1	99.0	3.7	98.0	-5.0	.	.	.
Cc1nn2c(COc3ccc(NC(=O)c4ccccc4)cc3)nnc2c2ccccc12	109.0	-5.0	147.0*	1.0	102.0	1.0	101.0
OC(COC(c1ccc(Cl)cc1)c1ccc(Cl)cc1)CN1CCCC1 (centres undefined)	140.0*	19.9	105.0	14.0	126.0	20.0	102.0
c1ccc(-c2cc3c(nn2)CCc2nonc2-3)cc1	80.0	1.0	72.0*[inhibitor]	-23.0	93.0	-6.0	88.0
O=C(NNc1c(Cl)cncc1Cl)c1sccc1Cl	128.0	3.7	132.0*	27.0	99.0	1.0	104.0
CC1(C)CC(=O)C2=C(C1)N1C(=C(C#N)C2c2ccc(Cl)cc2)N=C(N)c2ccccc21 (centres undefined)	2.0*[inhibitor]	2.2	1.0*[inhibitor]	-14.0	93.0	-3.0	101.0
O=C1Nc2ccc([N+](=O)[O-])cc2OC1CCN1CCCC1 (centres undefined)	114.0	-4.6	141.0*	5.0	101.0	1.0	101.0
COc1ccccc1NC(=O)CC(c1ccc(OC(C)C)cc1)c1ccccc1OC (centres undefined)	97.0	-6.1	107.0	0.0	.	.	.
CCOC(=O)c1ccccc1NC(=O)CSC(C)C(=O)Nc1cc(C)on1 (centres undefined)	.	4.6	.	.	.	.	.
COc1cccc(N2CCN(C(=O)c3oc4ccccc4c3NC(=O)CCc3cc(OC)no3)CC2)c1	101.0	4.1	102.0	0.0	.	.	.
COC(=O)Cn1c(=NC(=O)c2ccc(OC)cc2)sc2cc(OC)ccc21	102.0	39.0	98.0	4.0	.	.	.
